Test results reported in ChEMBL document CHEMBL3988442, “University of Dundee, Small-Polar-MMV Screening Library” (2021).

Assays:
[1] = molecular target: T1, Aspartate--tRNA(Asp/Asn) ligase (Mycobacterium tuberculosis (strain ATCC 25618 / H37Rv)) (UniProt P9WFW3); assay: Assay for Asp RNA synthetase-1 from Mycobacterium tuberculosis; type: functional; design: scale not given: direction of the effect not stated beside the values; conditions: 30 µM; also: in the data most compounds retested in dose-response had high values
T1 sequence (whole entry): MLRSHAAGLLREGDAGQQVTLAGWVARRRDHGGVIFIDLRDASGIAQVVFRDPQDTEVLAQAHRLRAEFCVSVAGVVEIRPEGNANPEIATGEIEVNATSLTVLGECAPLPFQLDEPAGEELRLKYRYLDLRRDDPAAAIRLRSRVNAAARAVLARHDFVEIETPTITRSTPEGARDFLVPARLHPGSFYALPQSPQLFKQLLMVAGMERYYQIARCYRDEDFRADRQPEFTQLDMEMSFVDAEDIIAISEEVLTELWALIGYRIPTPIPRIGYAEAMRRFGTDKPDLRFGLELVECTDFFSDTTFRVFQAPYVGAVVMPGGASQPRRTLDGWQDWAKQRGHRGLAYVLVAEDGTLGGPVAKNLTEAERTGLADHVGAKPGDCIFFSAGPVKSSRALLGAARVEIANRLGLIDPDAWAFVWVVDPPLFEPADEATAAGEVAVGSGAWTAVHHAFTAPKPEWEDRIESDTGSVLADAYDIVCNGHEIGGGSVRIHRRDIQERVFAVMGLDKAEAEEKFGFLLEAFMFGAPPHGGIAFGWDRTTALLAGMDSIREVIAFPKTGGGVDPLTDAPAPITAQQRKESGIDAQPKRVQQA

[2] = molecular target: Shiga toxin 2 (Escherichia coli O157:H7) (UniProt P09385+P09386); assay: E. coli 0.157:H7 Shiga Toxin SOP - stx2 screening assay; type: functional; design: scale not given: direction of the effect not stated beside the values; conditions: 30 µM

Structure (SMILES) | Percent Effect [1] | Percent Effect [2]
CN(C)CCO[C@@H]1CC[C@H]2[C@H]1OCCN2C(=O)COc1ccccc1 | 1.51% | -12.1%
CC(C)CNC(=O)CN1C=Nc2ccccc2S1(=O)=O | 5.2% | 32.2%
Cc1cnn(C2CCCN(C(=O)C3=NN(C)C(=O)CC3)C2)c1 (stereo not given) | 3.95% | 3.74%
O=C(C1CC1)N1CCC(c2nc(O)c3c(n2)CCN(C2CCCC2)C3)C1 (stereo not given) | -2.25% | -11.5%
Cn1cc(C2CC(=O)NC23CCN(c2ncc(F)cn2)CC3)cn1 (stereo not given) | 0.844% | -18.9%
COc1ccc(CNC(=O)NC(C)Cn2cccn2)cc1O (stereo not given) | -1.61% | 17.6%
Cc1nc(C)n(CC2CCCCN2CC(=O)Nc2ccncc2)n1 (stereo not given) | -1.82% | -16.8%
CN(C)C(CNC(=O)c1cc2c([nH]c1=O)CCCC2=O)c1ccsc1 (stereo not given) | 2.97% | -21.1%
Cc1cc(CN(C)C(=O)NCc2cccc(N3CCCC3=O)c2)no1 | -2.4% | -15%
c1cnc2c(c1)cc([C@H]1CCCO1)n2CCN1CCOCC1 | 7.52% | 12.7%
O=C(Cn1ccnc1)N1C[C@@H]2CC[C@H](Oc3ccccc3)[C@@H]2C1 | 5.52% | 2.5%
CN1CC(=O)N(c2cccc(F)c2)CC12CCN(Cc1cccnc1)C2 (stereo not given) | 2.03% | -14.7%
O=c1[nH][nH]cc1-c1ccnc(NCCN2CCCC2)n1 | 5.51% | -68.3%
Cc1nc(C2CCCN(C(=O)c3ccc(Cn4cccn4)o3)C2)no1 (stereo not given) | -5.64% | 12.3%
Cc1cc(CN2CCCC2c2noc(C)n2)no1 (stereo not given) | -5.01% | -5.29%
CC(COc1ccccc1)NCc1nc(-c2cccnc2)no1 (stereo not given) | -2.31% | 1.39%
Cc1cnn(C2CCCN(C(=O)Cc3cn4ccccc4n3)C2)c1 (stereo not given) | -6.71% | -40.6%
CCC1=N[C@@]2(CC[C@@H]3CN(S(=O)(=O)CC)C[C@@H]32)C(=O)N1CC(C)C | 2.06% | -9.69%
O=C1CCC(C(=O)NCc2nncn2-c2ccccc2)CN1 (stereo not given) | 3.33% | 4.47%
COc1ccc(OCc2sc(C3(O)CCCNCC3)nc2C)cc1 (stereo not given) | 5.08% | 7.21%
COC(=O)C1CCN(C(=O)c2ccc(NS(C)(=O)=O)c(C)c2)CC1 | -2.94% | -1.7%
COCC(=O)N1CCC(c2nc3ccc(-c4ccccc4)cn3n2)CC1 | -2.8% | -19.6%
CC(C)C(=O)NCC(=O)N(C)C1CCCN(CCc2ccccc2)C1 (stereo not given) | -0.948% | -14.4%
Cc1ccc(C)c(-c2csc(N)c2C#N)c1 | 2.35% | 4.18%
Cc1nccn1CC1CCCN1S(=O)(=O)Cc1ccccc1 (stereo not given) | -1.4% | 4.42%
